Assay results from PubChem BioAssay (NCI).
This is part of a sample that, as a whole, favours compounds with a hit. Of some 83,000 tested, about 20% had one in any assay.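 Cell lines were cultured in 96-well plates, exposed to a single compound concentration, and assessed for percent growth 48 hours later.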 Unmarked numbers belong to inactive results. The source made the active and inactive calls. The calls were made as follows: active = growth percent below 10; inactive = the rest.

Assays:
Experiment in all cases: NCI-60 one-dose screen, 48 h (100 = growth as untreated, 0 = no growth, -100 = all killed)
Conditions in all cases: 10 µM unless noted
NCI-H23 lung = system: NCI-H23 lung
NCI-H226 lung = system: NCI-H226 lung
NCI-H322M lung = system: NCI-H322M lung
HOP-62 NSCLC = system: HOP-62 NSCLC
NCI-H460 lung = system: NCI-H460 lung
HOP-92 NSCLC = system: HOP-92 NSCLC
NCI-H522 lung = system: NCI-H522 lung
A549/ATCC NSCLC = system: A549/ATCC NSCLC
786-0 renal = system: 786-0 renal
COLO 205 colon = system: COLO 205 colon

SMILES | growth (NCI-H23 lung) | growth (NCI-H226 lung) | growth (NCI-H322M lung) | growth (HOP-62 NSCLC) | growth (NCI-H460 lung) | growth (HOP-92 NSCLC) | growth (NCI-H522 lung) | growth (A549/ATCC NSCLC) | growth (786-0 renal) | growth (COLO 205 colon)
Oc1ccccc1/C=N/c1ccccn1 | 220% | 107% | 132% | 112% | 112% | 76.9% | 92% | 104% | 158% | 85.7%
NC(=S)NNC1CCCCC1 | 97.6% | 91.1% | 87.7% | 83.2% | 104% | 88.7% | 72.3% | 74.5% | 99.3% | 100%
O=C(Nc1ccc(-n2ccc3c(NC(=O)c4ccccc4)nccc32)cc1)Nc1cccc(C(F)(F)F)c1 | 38.7% | 44.7% | 63.2% | 84.5% | 34.3% | 32.3% | 45.8% | 7.66% (active) | 88.1% | 64.7%
O=C1OC(=O)C2C3CC(c4ccccc43)C12 (stereo not given) | 101% | 110% | 107% | 97.8% | 113% | 72.4% | 105% | 91.7% | 102% | 97.8%
C=C1C(=O)O[C@H]2[C@H]1CC/C(COC(=O)n1ccnc1C)=C\CC[C@@]1(C)O[C@@H]21 | 98.7% | 91.2% | 98.3% | 99.4% | 105% | 106% | 66.3% | 89.3% | 95.7% | 89.8%
C#CCn1c(-c2cc(OC)c(OC)cc2Br)nc(-c2ccccc2)c1-c1ccccc1 | 42.5% | 66% | 28.6% | 72.8% | 10.8% | 41.9% | 17.4% | 31.2% | 48.8% | 8.73% (active)
Nn1c(CN2CCN(c3cc4c(cc3F)c(=O)c(C(=O)O)cn4C3CC3)CC2)n[nH]c1=S | 95.2% | 107% | 93.3% | 96.4% | 109% | 116% | 85.8% | 101% | 97.3% | 121%
Clc1ccc(CN2COc3c(ccc4cccnc34)C2)cc1Cl | 13.5% | -11.5% (active) | 12.3% | -2.68% (active) | -26.2% (active) | -9.87% (active) | -56.7% (active) | -4.93% (active) | -63.3% (active) | 12%
CCCCCn1ncc(-c2c(O)c(O)cc3c(O)c(-c4c(C)cc5c(-c6cnn(CCCCC)n6)c(O)c(O)cc5c4O)c(C)cc23)n1 | -15.1% (active) | -3.01% (active) | 33.7% | 4.15% (active) | -3.01% (active) | -23.8% (active) | -56.2% (active) | 6.6% (active) | -10.2% (active) | -6.73% (active)
Cc1cccc(NC(=O)CCc2ccc(N3C(N)=NC(N)=NC3(C)C)cc2)c1 | 30.6% | 100% | 42.7% | – | 19.8% | 32.5% | 0.83% (active) | 11.8% | -7.98% (active) | 73.6%
COc1cc(-c2nc(N)n(CC(=O)Nc3ccc(/C(C)=N\O)cc3)n2)cc(OC)c1OC | 95.8% | 94.8% | 94.2% | – | 106% | 88.2% | 60.8% | 74.2% | 104% | 104%
Nc1ncnc2c1c(-c1ccc(Oc3ccccc3)cc1)nn2C[C@H]1SSC[C@H]1O | 19.3% | -2.25% (active) | 13.4% | – | -43.6% (active) | -4.52% (active) | -31.1% (active) | -35.8% (active) | 12.9% | -83.3% (active)
CCn1c(SCC(=O)c2ccc(Br)cc2)nnc1-c1cc2c([nH]c3ccccc32)c(-c2cccc(O)c2)n1 | 85.2% | 94.4% | 79.2% | – | 68.1% | 95.2% | 49.2% | 41% | 32.9% | 108%
CC1=C[S+](c2ccccc2)c2cccc3cc4ccccc4c1c23 (stereo not given) | 5.3% (active) | -21.7% (active) | 21.5% | – | -32.6% (active) | -59.6% (active) | -95.7% (active) | -8.79% (active) | -80% (active) | -89.5% (active)
CCCCOc1c(N)cccc1C(=O)OCCN(CC)CC | 97.1% | 99.8% | 80.7% | – | 105% | 95.7% | 76.5% | 97.4% | 102% | 109%
O=C(Nc1cccc([N+](=O)[O-])c1)c1ccc2ccccc2c1O | 41.6% | 76.9% | 105% | – | 50.2% | 6.8% (active) | -8.09% (active) | 68.1% | 40.4% | 110%
Fc1cccc(F)c1C#Cc1ccc2cccnc2c1 | 79.5% | 101% | 89.8% | – | 86% | 82.4% | 75.8% | 82.6% | 113% | 96.4%
O=C(/C=C/c1ccco1)c1cccc(Nc2nc(Nc3ccccc3)nc(Nc3ccccc3)n2)c1 | 57.6% | 99.5% | 34.6% | – | 8.52% (active) | 49.1% | 78.6% | 20.1% | 44% | 62.3%
CC(C)CCC[C@@H](C)[C@H]1CC[C@H]2[C@@H]3CC=C4N(c5ccccc5)C(=O)CC[C@]4(C)[C@H]3CC[C@]12C | 97.2% | 99.2% | 98.3% | – | 111% | 60.2% | 94.1% | 97.4% | 93.9% | 97.9%
COc1ccc(NC(=O)COCCOCCNC[C@@H]2C(=O)O[C@H]3[C@H]2CC/C(COC(=O)OC/C2=C/CC[C@@]4(C)O[C@H]4[C@H]4OC(=O)[C@@H](CN(C)C)[C@@H]4CC2)=C\CC[C@@]2(C)O[C@@H]32)c(O)c1C(N)=O | 81.8% | 49.9% | 102% | – | 96% | -26.6% (active) | -75.7% (active) | 72.9% | -26.1% (active) | -27.9% (active)
O=C1CCC(=O)N1C1CCCCC1 | 93% | 97.1% | 81.5% | – | 104% | 102% | 103% | 115% | 106% | 101%
N#Cc1c(N)nc(Cl)c(C#N)c1C(=O)c1ccccc1 | 67% | 87.9% | 96.5% | – | 61.5% | 74.2% | 39.1% | 70.9% | 37.8% | 61.6%
CN(C)c1ccc(/C=N/n2c(-c3cc(F)c(Cl)cc3Cl)nn(CN3CCOCC3)c2=S)cc1 | 101% | 97.2% | 94.9% | – | 121% | 75.2% | 74.1% | 101% | 101% | 108%
CCCCn1c(-c2cccc(OC)c2)nc2cc(OC)c(OC)cc2c1=O | 87.3% | 92.8% | 197% | 45.7% | 115% | – | 92.4% | 11.3% | – | 117%
O=c1c2ccccc2sc2c(NCCCNCCO)nc3ccccc3c12 | 50% | 44.4% | 65.8% | – | -33.5% (active) | -1.63% (active) | 20.9% | 25.9% | 41.3% | -78.9% (active)
Cc1cc(SCc2ccc(Cl)cc2Cl)nc(SCc2ccc(Cl)cc2Cl)n1 | 98.2% | 96% | – | 108% | 104% | 112% | 89.1% | 96.6% | 103% | 113%
CC(=O)c1cc2c(c(O)c1C)C(=O)C(=O)c1c(O)cccc1-2 | -15.3% (active) | -69.7% (active) | -83.6% (active) | – | -57.6% (active) | -43.9% (active) | -62.4% (active) | -66.8% (active) | -78.6% (active) | -75.4% (active)
O=C(O)c1ccc(-n2cc(/C=N/Nc3ccccc3F)c(-c3ccc(O)cc3)n2)cc1 | 92.3% | 95.3% | 79.1% | – | 101% | 95.6% | 48.3% | 86.8% | 84% | 95.9%
